# Measured values published in PubChem BioAssay.
# Calls of active or inactive are those of the source.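 The calls were made as follows, unless noted: active = NADPH fluorescence slope more negative than the mean of all samples by about 3 SD, 99.7% confidence; inactive = the rest.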
# What was measured:
# [1] = inhibitors of TNFa-induced NFkB p65 translocation, primary screen, imaging, HUVEC, MLSMR starter and 10KST1 sets (AID 438;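 active = inhibition above 20% together with a positive visual image hit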;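 also: compound added about 3h40 before a 20 min TNFalpha stimulation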;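 as to inhibition: signal is the nuclear over cytoplasmic p65 intensity ratio per well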); conditions: HUVEC TNFa-induced p65 nuclear translocation; cell count: measured here: nuclei count (cytotoxicity indicator), at 2.08 µM; inhibition: at 2 µM, stronger effect = higher value, 0% TNFa-plus-vehicle, 100% no-TNFa wells
# [2] = inhibitors of mutant huntingtin aggregation, primary screen, imaging, exon1htt(103Q)mCFP cells, high-content imaging (AID 483;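 active = visual image review flags a hit and inhibition of aggregation exceeds 20%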;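 also: compound exposure lasted 3 days before fixation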;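 as to nuclei count: percent of the per-plate median nuclei count of sample wells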); conditions: exon1htt(103Q)mCFP cell line, aggregate imaging, at 2 µM; inhibition of aggregation: stronger effect = higher value; nuclei count: measured here: cell count, toxicity
# [3] = inhibitors of E-selectin induction by TNFa, primary screen, imaging, HUVEC, immunofluorescence, MLSMR starter and 10KST1 sets (AID 487;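 active = visually confirmed hit in the image check and inhibition above 20%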;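 as to inhibition: signal is fraction of cell area covered by stained E-selectin grains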;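 as to nuclei count: 100% = median nuclei count of all wells on the same plate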); conditions: HUVEC TNFalpha-induced E-selectin immunofluorescence imaging, at 2 µM; inhibition: stronger effect = higher value; nuclei count: measured here: cell number, toxicity
# [4] = target: Voltage-gated potassium channel subunit beta-2 (Rattus norvegicus) (UniProt P62483); test: KvBeta enzyme negative modulators, primary screen, biochemical, NADPH fluorescence (AID 622;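 active = fluorescence slope higher than the sample average by over 3 SD, cut at about -0.22 in these data, passing the limit was not always enough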;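 also: slope of raw intensity against log time taken from 70 to 1610 s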); conditions: recombinant KvBeta, 4-cyanobenzaldehyde reduction, at 10 µM, stronger effect = higher value
# Chain of Voltage-gated potassium channel subunit beta-2 (Rattus norvegicus) (P62483 whole entry, looked up): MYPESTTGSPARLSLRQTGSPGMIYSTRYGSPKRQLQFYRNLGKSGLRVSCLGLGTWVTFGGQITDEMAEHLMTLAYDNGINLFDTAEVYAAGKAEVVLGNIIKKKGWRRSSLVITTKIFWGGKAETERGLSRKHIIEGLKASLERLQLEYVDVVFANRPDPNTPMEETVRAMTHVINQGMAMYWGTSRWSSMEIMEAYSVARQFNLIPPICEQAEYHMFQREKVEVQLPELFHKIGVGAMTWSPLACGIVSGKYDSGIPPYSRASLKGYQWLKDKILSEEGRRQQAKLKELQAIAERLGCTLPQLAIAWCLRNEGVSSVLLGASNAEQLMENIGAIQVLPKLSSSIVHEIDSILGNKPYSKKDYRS
# [5] = target: Voltage-gated potassium channel subunit beta-2 (Rattus norvegicus) (UniProt P62483); test: KvBeta positive modulators, primary screen, biochemical, NADPH fluorescence (AID 623); conditions: Recombinant KvBeta, NADPH fluorescence decrease slope, 10 min; at 10 µM; stronger effect = lower value;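 also: fluorescence intensity change per second fitted from 20 to 320 s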
# [6] = target: Alpha-2C adrenergic receptor (Homo sapiens) (UniProt P18825); test: modulators of alpha2C/GIRK thallium flux, primary screen, cell-based, HEK293 alpha2C/GIRK1/2 (AID 624;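 active = fluorescence slope after compound addition differing from the mean of all screened samples at 99.7% confidence, in either direction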;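 also: slope of fluorescence ratio to pre-addition baseline per second over 15 to 24 s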); conditions: thallium flux BTC fluorescence, at 10 µM, actives lie on both sides
# Chain of Alpha-2C adrenergic receptor (Homo sapiens) (P18825 whole entry, looked up): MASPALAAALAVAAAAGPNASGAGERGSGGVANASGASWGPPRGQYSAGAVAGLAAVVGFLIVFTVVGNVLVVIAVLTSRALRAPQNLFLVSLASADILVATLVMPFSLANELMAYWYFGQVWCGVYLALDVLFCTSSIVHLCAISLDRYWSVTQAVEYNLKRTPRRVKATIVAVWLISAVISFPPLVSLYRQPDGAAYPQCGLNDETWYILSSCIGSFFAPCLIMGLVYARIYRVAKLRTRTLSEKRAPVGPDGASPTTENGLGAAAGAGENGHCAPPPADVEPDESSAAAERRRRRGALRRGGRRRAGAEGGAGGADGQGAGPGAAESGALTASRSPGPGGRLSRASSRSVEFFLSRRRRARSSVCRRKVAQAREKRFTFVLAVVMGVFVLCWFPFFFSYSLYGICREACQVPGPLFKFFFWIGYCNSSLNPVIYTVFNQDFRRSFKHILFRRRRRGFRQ
# [7] = inhibitors of Sendai virus-induced IRF3 signaling, primary screen, TLR/RLR signaling modifier project, cell-based, Sendai virus stimulus, luciferase, 10K MLSCN set (AID 602276;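 active = inhibition at or above 50% at 10 µM; inactive = inhibition below 50%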;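 also: firefly luciferase from ISG56 promoter only with Renilla not read in this screen; 0% = Sendai virus plus DMSO and 100% = medium plus DMSO without virus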); conditions: HEK293 RL24 IRF3 luciferase reporter, at 10 µM, stronger effect = higher value
# [8] = inhibitors of poly I:C-induced TLR3 signaling, primary screen, cell-based, poly I:C stimulus, luciferase, 10K MLSCN set (AID 602277;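 active = inhibition of the reporter signal at or above 50%; inactive = inhibition below 50%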); conditions: HEK293-TLR3 RL24 IRF3 luciferase reporter, at 10 µM, stronger effect = higher value
SMILES,cell count [1],inhibition [1],inhibition of aggregation [2],nuclei count [2] [%],inhibition [3],nuclei count [3] [%],fluorescence slope [4],NADPH fluorescence slope [5],slope [6],inhibition [7],inhibition [8]
COc1ccccc1NC(=O)c1ccc(COc2ccccc2OC)o1,596,-15.7% (inactive),-20% (inactive),132,-77.6% (inactive),107,-0.605 (inactive),2.4e-05 (inactive),0.00349 (inactive),12.4% (inactive),4.47% (inactive)
C=CCn1c(Br)nc2c1c(=O)[nH]c(=O)n2C,372,-4.7% (inactive),8.4% (inactive),92.3,-62% (inactive),116,-0.373 (inactive),-3.1e-05 (inactive),0.00545 (inactive),15.8% (inactive),9.88% (inactive)
Cc1cc(Cl)cc2c1NC(=O)[C@]21[C@@H]2C(=O)N(Cc3ccccc3)C(=O)[C@@H]2[C@@H]2CCCN21,556,-18.1% (inactive),-7.5% (inactive),115,-65.1% (inactive),107,-0.619 (inactive),-3.2e-05 (inactive),0.00523 (inactive),15.5% (inactive),27.9% (inactive)
Cc1cc(C)c(C#N)c(SCc2ccc(C#N)cc2)n1,609,-7.7% (inactive),-4.1% (inactive),52,40.3% (inactive),104,-0.435 (inactive),-5.8e-05 (inactive),0.00656 (inactive),5.07% (inactive),-3.75% (inactive)
CC(C)(C)n1nnnc1CN1CCN(C2CCCC2)CC1,798,-8.1% (inactive),9.7% (inactive),136,-52.3% (inactive),107,-0.472 (inactive),-4.3e-05 (inactive),0.00587 (inactive),-0.428% (inactive),21.3% (inactive)
CCOC(=O)Cn1c(CN2CCN(c3cccc(Cl)c3)CC2)nc2c1c(=O)[nH]c(=O)n2C,669,0% (inactive),-3.2% (inactive),111,6.7% (inactive),120,-0.583 (inactive),-1.7e-05 (inactive),0.00641 (inactive),16.4% (inactive),32.5% (inactive)
CCOc1ccc(-c2nnc(N)s2)cc1,432,-3.8% (inactive),29.9% (inactive),61.4,-8.1% (inactive),90.5,-0.493 (inactive),-0.000137 (inactive),0.00563 (inactive),-27% (inactive),-78.8% (inactive)
O=C(Cn1ccc2ccccc2c1=O)Nc1ccc2c(c1)OCO2,231,-1.8% (inactive),1% (inactive),103,0% (inactive),91.4,-0.602 (inactive),-4.5e-05 (inactive),0.00747 (inactive),0.207% (inactive),-4.72% (inactive)
CCOC(=O)C1CCCN(c2c(N3CCN(c4ccccn4)CC3)c(=O)c2=O)C1 (centres undefined),631,6.9% (inactive),11.3% (inactive),98.8,-5.4% (inactive),132,-0.503 (inactive),-3.5e-05 (inactive),0.00587 (inactive),3.88% (inactive),27.8% (inactive)
Nn1cnnc1SCC(=O)Nc1ccc2c(c1)OCCO2,553,7.2% (inactive),-23.3% (inactive),96,-74.7% (inactive),208,-0.351 (inactive),-8.3e-06 (inactive),0.00546 (inactive),1.38% (inactive),-17% (inactive)
CCOC(=O)C1CCCN(c2c(Nc3ccc(C)c(C)c3)c(=O)c2=O)C1 (centres undefined),613,9% (inactive),2.3% (inactive),104,-103% (inactive),131,-0.539 (inactive),6.2e-06 (inactive),0.00607 (inactive),-6.09% (inactive),32.9% (inactive)
Cn1c(-c2ccc(C(C)(C)C)cc2)n[nH]c1=S,647,-5.8% (inactive),-4.8% (inactive),77.2,47.5% (inactive),79.7,-0.46 (inactive),-0.000112 (inactive),0.00619 (inactive),-11.8% (inactive),-25.2% (inactive)
CC(CN1CCCCC1)OC(=O)c1ccc(Cl)cc1Cl (centres undefined),585,10.3% (inactive),-8.8% (inactive),87.8,9.3% (inactive),105,-0.438 (inactive),1.5e-06 (inactive),0.00424 (inactive),-18.5% (inactive),-15.9% (inactive)
CC(=O)Nc1ccc2c(c1)nc(CCNC(=O)c1ccccc1)n2C,450,1.3% (inactive),-15.3% (inactive),92.7,-62.8% (inactive),170,-0.54 (inactive),-4.9e-05 (inactive),0.00514 (inactive),1.9% (inactive),98.7% (active)
CCOC(=O)COc1ccc(C2NC(C(=O)O)CS2)cc1 (centres undefined),367,-9.6% (inactive),9.8% (inactive),55.1,-4.8% (inactive),97.6,-0.381 (inactive),-1.3e-05 (inactive),0.00376 (inactive),12.5% (inactive),13% (inactive)
CCOc1ncccc1C(=O)OCC(=O)N1CC(=O)Nc2ccccc21,371,2.2% (inactive),-21.8% (inactive),102,-9.8% (inactive),111,-0.486 (inactive),3.8e-06 (inactive),0.00558 (inactive),7.28% (inactive),22.7% (inactive)
CCOc1ccc(CN2C(=O)c3ccccc3C2C(=O)NCc2cccnc2)cc1 (centres undefined),500,-1.1% (inactive),-9.9% (inactive),110,-52.5% (inactive),94.3,-0.599 (inactive),-1.6e-05 (inactive),0.00638 (inactive),8.35% (inactive),16.9% (inactive)
CC(=O)NC(=O)NC1CSCC1OC(C)=O (centres undefined),590,1.2% (inactive),23.1% (inactive),99,-110% (inactive),132,-0.445 (inactive),-1.3e-05 (inactive),0.00811 (inactive),11% (inactive),12% (inactive)
CC1=C(C(N)=O)C(c2cccnc2)n2nc(SCc3ccccc3Cl)nc2N1 (centres undefined),533,-21.6% (inactive),-13.4% (inactive),104,-130% (inactive),107,-0.463 (inactive),-5.4e-05 (inactive),0.00786 (inactive),-20.3% (inactive),19.5% (inactive)
